ChEMBL document CHEMBL4513216, “Probing the Open Global Health Chemical Diversity Library for Multistage-Active Starting Points for Next-Generation Antimalarials” (ACS Infect Dis, 2020)
In all, about 69,000 compounds went through this assay and about 8,600 (12%) showed an effect of 50% or more. This excerpt belongs to a sample that is enriched for strong results.

Each molecule was assayed on Plasmodium berghei (assay: Screen against P. berghei liver stage (PbLuc), transformed with Luciferase, at 10uM). Settings: tested at 10 uM.
Assay type: functional, HepG2
With Cn1cc(-c2nnn3c2COC(CNCc2ccccn2)C3)cn1 (stereo unspecified) the INHIBITION was 46.3%.
CN(CCO)Cc1nnc(C2CCN(CC3[C@H]4CNC[C@@H]34)CC2)n1C (stereo partly specified) gave an INHIBITION of -3.55%.
For Cc1noc(C)c1-c1ccc(C2CCCN2CCC(N)=O)nc1 (stereo unspecified), the INHIBITION was 30.4%.
Work on CC/C=C(/C)C(=O)NS(=O)(=O)c1ccc(C#N)cc1C(F)(F)F yielded an INHIBITION of -7.53%.
CC(C)c1nn(C)c(N(C)C)c1CNC1CCOc2ccccc21 (stereo unspecified) showed an INHIBITION of 12.2%.
In the case of COc1cc(C(=O)NS(=O)(=O)c2cncc(Br)c2)cc(Cl)c1OC, the INHIBITION was 5.23%.
Work on Cc1nn(Cc2ccc(F)cc2)c2[nH]nc(N)c12 yielded an INHIBITION of 78.2%.
In the case of COc1ccnc(N2CCN(Cc3nc(-c4ccoc4)no3)CC2)c1, the INHIBITION was 9.52%.
Work on Cc1ccccc1CSc1nc(N)cc(N2C[C@H](O)[C@@H](N(C)C)C2)n1 yielded an INHIBITION of 58.2%.
Molecule CC(C)n1ncc2c1NC(=O)CC21C(=O)Nc2cc(Cl)cc(Cl)c21 (stereo unspecified) has an INHIBITION of 89.6%.
Work on Cc1nn(C)c2nc(N(Cc3nccs3)C3CC3)sc12 yielded an INHIBITION of 33.2%.
With CCc1ccc(C(CNC(=O)c2c(C)noc2C)N(C)C)cc1 (stereo unspecified) the INHIBITION was 58.9%.
Molecule CC(=O)N1CCC(c2nc3ccc(-c4ccnn4C)cn3n2)CC1 has an INHIBITION of 38.2%.
Molecule CC(=O)N1CCCN(c2nccc(-c3cn(C)nc3C)n2)CC1 has an INHIBITION of 4.2%.
COc1ccc2ncn(Cc3ncc[nH]3)c(=O)c2c1 was tested, and the INHIBITION was -64.3%.
O=S(=O)(c1ccccc1)N1CCCC1c1cc[nH]n1 (stereo unspecified) gave an INHIBITION of 18.9%.
Molecule CCn1cnnc1C1CCN(C(=O)c2cc3c(s2)CCCC3)CC1 has an INHIBITION of 13.3%.
With Cc1n[nH]c(C)c1-c1cnc(CC2CCCN(S(C)(=O)=O)C2)cn1 (stereo unspecified) the INHIBITION was -38.2%.
Work on CCC(C(=O)N(C)Cc1cc(-c2ccccc2)n[nH]1)n1cccn1 (stereo unspecified) yielded an INHIBITION of 5.11%.
Cc1ccccc1CN(Cc1ccncc1)CC(C)C showed an INHIBITION of 21.5%.
COCC(O)CN(C)C(=O)NCc1ccc(S(C)(=O)=O)cc1 (stereo unspecified) showed an INHIBITION of 29.4%.
Molecule CC(=O)Nc1cccc(C(=O)N2CCc3c(nc(N(C)C)[nH]c3=O)C2)c1 has an INHIBITION of 41.5%.
COc1cc(C(=O)Nc2nc(C)no2)ccc1OC(F)F showed an INHIBITION of 81.1%.
CCN1C(=O)[C@H]2CN(CC(C)C)C[C@H]2C12CCN(C(=O)NC(C)C)CC2 showed an INHIBITION of -16.9%.
CN1CCOCC2(CCCN(C(=O)c3ccc(-n4cccc4)cc3)C2)C1 (stereo unspecified) was tested, and the INHIBITION was 50.9%.
With O=S(=O)(c1cn[nH]c1)N1CCCC1c1cc[nH]n1 (stereo unspecified) the INHIBITION was -12.9%.
Cc1ncsc1CN1C[C@@H]2CCCO[C@@H]2[C@H](N(C)C(C)C)C1 was tested, and the INHIBITION was 50.7%.
In the case of c1ccc(-c2ncc3c(n2)C2(CCN(CC4CC4)C2)COC3)cc1 (stereo unspecified), the INHIBITION was 66.2%.
With O=C(NCCN1CCCC1)c1cc2c(s1)CCN2C(=O)c1ccccc1 the INHIBITION was -28%.
Work on Cc1noc(C)c1CN1CCn2cc(CNC(=O)C3CCC3)nc2C1 yielded an INHIBITION of 45.2%.
In the case of O=C(CC1CCC2(CC1)CCN(Cc1ccncc1)CC2)N1CCCC1, the INHIBITION was -15.2%.
Molecule Cc1nc(CNC(=O)c2cc(COc3ccccc3F)[nH]n2)n[nH]1 has an INHIBITION of 17%.
Work on O=S(=O)(Cc1ccccc1)NCC1CCCN(Cc2cccs2)C1 (stereo unspecified) yielded an INHIBITION of 48.1%.
Molecule COc1c(C(=O)N2CCNC(=O)C2)cnc2c1c(C)nn2C has an INHIBITION of -25.1%.
N#Cc1cccnc1OC1CCN(C(=O)NCc2ccccc2)CC1 was tested, and the INHIBITION was 52.6%.
CC(C)c1csc(C2CCCN(C(=O)c3ccc(=O)n(C)c3)C2)n1 (stereo unspecified) was tested, and the INHIBITION was 52.6%.
COCCO[C@H]1CCN(C(=O)c2ccno2)[C@H]1Cc1ccncc1 gave an INHIBITION of 18.3%.
Cc1cccc(CN2C(=O)CC[C@@H]3[C@H]2CCN3Cc2ccc(F)cc2)n1 was tested, and the INHIBITION was 69.5%.
Molecule CCN(Cc1nc2c(cnn2C)c(=O)[nH]1)c1ccc(F)cc1 has an INHIBITION of 29.7%.
In the case of O=C(CSCc1ccccn1)N(Cc1ccsc1)C1CC1, the INHIBITION was 36.2%.
Cc1cnc(N2CCC3(CCCCN3C)C2)nc1 (stereo unspecified) showed an INHIBITION of -38.1%.
O=C(CCC1CCCO1)NCCCC(=O)Nc1ccc(Cl)cc1 (stereo unspecified) showed an INHIBITION of 36.8%.
In the case of O=C(CCc1cc(Cl)no1)N1CCC(c2cc3ncccc3cn2)CC1, the INHIBITION was 23.2%.
For Cc1ccsc1CN1CCC(n2cc(C(O)c3ccccc3)nn2)CC1 (stereo unspecified), the INHIBITION was 72.1%.
O=C(CCc1nc(-c2ccccn2)no1)N1CCCC1c1ccsc1 (stereo unspecified) gave an INHIBITION of 7.08%.
Molecule O=S(=O)(c1cncc(F)c1)N1CCSC2(CCCCC2)C1 has an INHIBITION of 28.5%.
Cc1cc(C(F)(F)F)nc(CNC(=O)CCC2CCCN(C)C2)n1 (stereo unspecified) gave an INHIBITION of 29.4%.
Cn1cc(-c2cc(C(F)(F)F)nn2CCC#N)cn1 was tested, and the INHIBITION was 20.1%.
Molecule COC(=O)C(NC(=O)CCc1ccco1)c1cc(F)ccc1F (stereo unspecified) has an INHIBITION of -4.16%.
In the case of O=C1NC2(CCNCC2)CC1c1ccncc1 (stereo unspecified), the INHIBITION was 33.4%.
Molecule CN(Cc1ccco1)C1CCC12CCN(C(=O)C1CCOCC1)CC2 (stereo unspecified) has an INHIBITION of 43.2%.
Cc1nc(NC(=O)NC2CC(=O)N(C)C2)nn1C(C)C (stereo unspecified) was tested, and the INHIBITION was 40.6%.
O=C(COc1ccc(F)cc1)N1CCCSCC1CN1CCOCC1 (stereo unspecified) showed an INHIBITION of 25.3%.
For CC(=O)N1CCC2(CCN(C(=O)c3ccc(C)c(C(F)(F)F)c3)CC2)C1, the INHIBITION was 16.5%.
Work on CC(C)c1nc(C2CCCN2CC(=O)Nc2nncs2)no1 (stereo unspecified) yielded an INHIBITION of 10.2%.
In the case of Cc1cc(C2CCCN2C(=O)NCc2ccccn2)on1 (stereo unspecified), the INHIBITION was 48.5%.
In the case of CC(=O)N1CCC2(CC1)CCN(C(=O)c1ccc(F)c(C(F)(F)F)c1)C2, the INHIBITION was 12.4%.
For CN1CCC(c2nnc3ccc(C(=O)N4CCCCC4)cn23)C1 (stereo unspecified), the INHIBITION was 82.8%.
In the case of CCCc1nc(N2CCN(Cc3ccccn3)CC2)c2cnn(C)c2n1, the INHIBITION was 27.6%.
CN(CCS(C)(=O)=O)C1CCCN(Cc2noc(C3CC3)n2)C1 (stereo unspecified) was tested, and the INHIBITION was 47.3%.
CN(C)CC1(O)CCN(C(=O)Cc2ccc3c(c2)CCCC3)C1 (stereo unspecified) showed an INHIBITION of 20.6%.
CS(=O)(=O)N1CCCC12CCN(Cc1nccs1)C2 (stereo unspecified) was tested, and the INHIBITION was -0.804%.
Cc1cnn(CC(C)NCC(=O)Nc2ccc(Cl)cn2)c1 (stereo unspecified) gave an INHIBITION of -100%.
For O=C(NCC1CC1)C1=NOC2(CCN(Cc3ccc(Cl)c(F)c3)C2)C1 (stereo unspecified), the INHIBITION was 38.5%.
Work on CN(C)Cc1cc(C2CCN(C(=O)C3CC34CCC4)CC2)nn1C (stereo unspecified) yielded an INHIBITION of 8.53%.
With CC(C)(CO)Nc1cc(-c2ccncc2)ncn1 the INHIBITION was 44.1%.
